For part of these data: Entries with a potency or affinity are not part of this list. Activity calls are given as the source filed them. Unless noted, no rule for the calls is given here.
Legend:
[1] = antimalarial activity against Dd2 strain (AID 2302;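 active = growth inhibition above 50% at the single 2 µM test dose, taken to imply half-maximal potency below 2 µM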;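 also: 0% = DMSO untreated growth and 100% = chloroquine plus artemisinin killed control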); settings: P. falciparum Dd2 in RBCs, LDH growth readout, 72 h; at 2 µM; hits give high values
[2] = HepG2 cytotoxicity, primary screen, cytotoxicity control for P. falciparum antimalarial project, cell-based, ATP luminescence (AID 2303;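 active = inhibition above 50%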;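 also: 0% = DMSO wells and 100% = digitonin-killed cells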); settings: HepG2 viability, 24-48 h, at 10 µM, hits give high values
[3] = target: L-lactate dehydrogenase (Plasmodium falciparum (isolate CDC / Honduras)) (UniProt Q27743); test: PfLDH activity inhibition – cell lysate, 3D7 strain, counter-screen for P. falciparum growth inhibition project (AID 2304);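 also: 0% = vehicle and 100% = reference inhibitor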; settings: P. falciparum 3D7 crude extract, LDH APAD/NBT absorbance; at 2 µM; hits give high values
[4] = inhibition of 3D7 malaria parasite growth – strain 3D7 (AID 2306);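 also: 0% = DMSO wells and 100% = chloroquine plus artemisinin control wells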; settings: P. falciparum 3D7 erythrocytic growth, LDH absorbance, 72 h; at 2 µM; hits give high values
[5] = target: Calcium-dependent protein kinase 1 (Plasmodium falciparum (isolate 3D7)) (UniProt P62344); test: PfCDPK1 kinase inhibitors, biochemical, TCAMS library (AID 1159585; cut-off not given, nearly all actives have IC50 up to about 0.98 µM;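 also: inhibitors leave more ATP so luminescence rises with inhibition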); settings: recombinant PfCDPK1, Kinase-Glo ATP depletion luminescence
[6] = target: Plasmodium falciparum protein kinase 6 (PK6, PF3D7_1337100) (UniProt Q8IDW1); test: PfPK6 kinase inhibitors, biochemical, TCAMS library (AID 1159586); settings: recombinant PfPK6, Kinase-Glo ATP depletion luminescence
[7] = target: Protein kinase 7 (PK7), Plasmodium falciparum 3D7 (PF3D7_0213400) (UniProt Q7YTF7); test: inhibition of Plasmodium PK7 catalytic activity – biochemical, TCAMS antimalarial set, Kinase-Glo luminescence (AID 1159587); settings: recombinant PfPK7, Kinase-Glo ATP depletion luminescence
[8] = target: Calcium-dependent protein kinase 4 (Plasmodium falciparum (isolate 3D7)) (UniProt Q8IBS5); test: PfCDPK4 kinase inhibitors, biochemical, TCAMS library (AID 1159588; cut-off not given, nearly all actives have IC50 up to about 0.91 µM); settings: recombinant PfCDPK4, Kinase-Glo ATP depletion luminescence
Sequence of Calcium-dependent protein kinase 4 (Plasmodium falciparum (isolate 3D7)) (Q8IBS5 whole entry, looked up): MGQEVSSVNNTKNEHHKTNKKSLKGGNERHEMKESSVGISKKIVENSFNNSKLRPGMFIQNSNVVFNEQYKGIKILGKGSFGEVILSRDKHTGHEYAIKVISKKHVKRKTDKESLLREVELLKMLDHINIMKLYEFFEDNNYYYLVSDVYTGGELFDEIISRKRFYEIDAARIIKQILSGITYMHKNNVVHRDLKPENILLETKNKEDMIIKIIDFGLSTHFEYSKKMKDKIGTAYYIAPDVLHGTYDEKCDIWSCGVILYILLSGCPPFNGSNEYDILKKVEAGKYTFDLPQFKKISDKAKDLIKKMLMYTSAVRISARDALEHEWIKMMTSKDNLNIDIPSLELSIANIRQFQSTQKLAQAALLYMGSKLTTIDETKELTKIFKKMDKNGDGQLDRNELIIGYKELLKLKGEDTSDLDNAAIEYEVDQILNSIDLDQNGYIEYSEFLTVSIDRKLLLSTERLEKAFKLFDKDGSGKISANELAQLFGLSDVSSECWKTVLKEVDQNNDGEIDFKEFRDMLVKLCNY

Sequence of Calcium-dependent protein kinase 1 (Plasmodium falciparum (isolate 3D7)) (P62344 whole entry, looked up): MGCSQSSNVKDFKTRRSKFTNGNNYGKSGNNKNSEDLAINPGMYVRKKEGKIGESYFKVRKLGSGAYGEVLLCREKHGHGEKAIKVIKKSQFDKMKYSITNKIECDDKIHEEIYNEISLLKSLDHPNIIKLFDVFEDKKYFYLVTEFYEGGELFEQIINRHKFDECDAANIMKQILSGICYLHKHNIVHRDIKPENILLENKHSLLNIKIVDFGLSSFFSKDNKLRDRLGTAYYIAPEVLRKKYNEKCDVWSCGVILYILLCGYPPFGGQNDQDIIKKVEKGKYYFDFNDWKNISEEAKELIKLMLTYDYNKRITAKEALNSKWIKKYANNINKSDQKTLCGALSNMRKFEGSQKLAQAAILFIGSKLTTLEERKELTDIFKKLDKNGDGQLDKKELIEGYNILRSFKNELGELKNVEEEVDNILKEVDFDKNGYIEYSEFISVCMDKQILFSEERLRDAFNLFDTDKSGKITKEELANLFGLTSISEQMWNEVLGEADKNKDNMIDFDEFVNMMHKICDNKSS
Sequence of Protein kinase 7 (PK7), Plasmodium falciparum 3D7 (PF3D7_0213400) (Q7YTF7 1-343): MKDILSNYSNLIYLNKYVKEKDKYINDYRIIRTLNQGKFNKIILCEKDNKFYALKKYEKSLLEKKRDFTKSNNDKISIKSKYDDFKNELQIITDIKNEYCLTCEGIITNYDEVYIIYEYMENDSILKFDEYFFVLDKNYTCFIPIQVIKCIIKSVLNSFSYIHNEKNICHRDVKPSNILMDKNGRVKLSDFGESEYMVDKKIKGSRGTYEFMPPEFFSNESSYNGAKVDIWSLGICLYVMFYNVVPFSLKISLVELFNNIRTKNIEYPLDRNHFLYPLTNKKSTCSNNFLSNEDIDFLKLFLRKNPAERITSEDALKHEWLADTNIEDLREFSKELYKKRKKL
Sequence of Plasmodium falciparum protein kinase 6 (PK6, PF3D7_1337100) (Q8IDW1 1-305): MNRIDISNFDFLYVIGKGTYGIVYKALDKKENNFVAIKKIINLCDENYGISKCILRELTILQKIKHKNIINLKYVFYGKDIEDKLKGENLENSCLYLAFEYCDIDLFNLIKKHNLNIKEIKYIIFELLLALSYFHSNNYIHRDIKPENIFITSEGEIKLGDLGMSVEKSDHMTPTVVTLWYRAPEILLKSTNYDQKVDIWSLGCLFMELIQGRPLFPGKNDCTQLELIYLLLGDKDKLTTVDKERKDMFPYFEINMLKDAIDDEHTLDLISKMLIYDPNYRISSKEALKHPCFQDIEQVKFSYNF
Sequence of L-lactate dehydrogenase (Plasmodium falciparum (isolate CDC / Honduras)) (Q27743 whole entry, looked up): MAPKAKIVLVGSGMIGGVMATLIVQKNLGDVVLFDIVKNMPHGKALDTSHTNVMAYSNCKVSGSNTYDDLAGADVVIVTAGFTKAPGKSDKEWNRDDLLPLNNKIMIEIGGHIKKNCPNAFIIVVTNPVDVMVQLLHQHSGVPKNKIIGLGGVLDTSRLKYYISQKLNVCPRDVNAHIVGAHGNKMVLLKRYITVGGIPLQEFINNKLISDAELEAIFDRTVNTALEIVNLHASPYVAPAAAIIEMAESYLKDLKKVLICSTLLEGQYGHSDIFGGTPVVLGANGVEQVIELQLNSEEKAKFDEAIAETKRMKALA

| SMILES | growth inhibition [1] | inhibition [2] | inhibition [3] | growth inhibition [4] | outcome [5] | outcome [6] | outcome [7] | outcome [8] |
| --- | --- | --- | --- | --- | --- | --- | --- | --- |
| O=C(N[C@@H](Cc1ccccc1)[C@H](O)CNC1CCCCC1)c1cc(C2CCCC2)cc(N2CCCC2=O)c1 | 98% (active) | 17% (inactive) | 0% (inactive) | 100% (active) | inactive | inactive | inactive | inactive |
| O=c1n(CC2CCCCC2)c2cc(Cl)cc(OCCNc3ccncc3)c2n1CC1CCCCC1 | 64% (active) | 2% (inactive) | -3% (inactive) | 100% (active) | inactive | inactive | inactive | inactive |
| CC(C)(C)OC(=O)N[C@@H](Cc1ccccc1)C(=O)Nc1cccc(-c2cccc(NC(=O)[C@H](Cc3ccccc3)NC(=O)OC(C)(C)C)c2)c1 | 97% (active) | 10% (inactive) | 6% (inactive) | 106% (active) | inactive | inactive | inactive | inactive |
| COc1ccc(NC(=O)[C@H](CC(C)C)Nc2cc(C)nc(NCCc3ccc(F)cc3)n2)cc1 | 79% (active) | 1% (inactive) | -3% (inactive) | 100% (active) | inactive | inactive | inactive | inactive |
| O=C(Nc1ccc(Br)cc1)c1cc(Br)ccc1NS(=O)(=O)c1ccc(C(F)(F)F)cc1 | 56% (active) | 53% (active) | 2% (inactive) | 100% (active) | inactive | inactive | inactive | inactive |
| CCCCCCC(N)c1ccc(OCCCOc2ccc(C(N)CCCCCC)cc2)cc1 (configuration not stated) | 70% (active) | 100% (active) | 1% (inactive) | 88% (active) | inactive | inactive | inactive | inactive |
| O=C(NCCCCCN1CCC(c2c[nH]c3ccccc23)CC1)Nc1cccc(C(F)(F)F)c1 | 11% (inactive) | 51% (active) | -1% (inactive) | 97% (active) | inactive | inactive | inactive | inactive |
| O=S(=O)(Nc1cc2c(cc1OCc1ccccc1)CCN(C1CCC1)CC2)c1ccc(-c2ccc(Cl)cc2)cc1 | 12% (inactive) | 18% (inactive) | 0% (inactive) | 92% (active) | inactive | inactive | inactive | inactive |
| Cc1cc(N(C)CCN(C)C)nc(Nc2ccc(Br)cc2)n1 | 23% (inactive) | 7% (inactive) | -1% (inactive) | 97% (active) | inactive | inactive | inactive | inactive |
| O=C(Nc1ccc2c(c1)CN(Cc1ccc(N3CCCC3)o1)CCC2)c1ccoc1 | 76% (active) | 4% (inactive) | -3% (inactive) | 89% (active) | inactive | inactive | inactive | inactive |
| O=C(NCCN1CCCC1)N1CCCN(c2ncnc3cc(-c4ccc(Cl)cc4)sc23)CC1 | 32% (inactive) | 13% (inactive) | 6% (inactive) | 96% (active) | inactive | inactive | inactive | inactive |
| COc1ccc(NS(=O)(=O)c2ccccc2Br)cc1N1CCN(C)CC1 | 3% (inactive) | 2% (inactive) | -3% (inactive) | 94% (active) | inactive | inactive | inactive | inactive |
| NC(=O)c1cccc(C(=O)Nc2cccc(-c3csc(-c4nc5ccccc5[nH]4)c3)c2)c1 | 92% (active) | 16% (inactive) | 0% (inactive) | 101% (active) | inactive | inactive | inactive | inactive |
| O=S(=O)(NCCN1CCCC1)c1ccc(-c2cccc(CNCc3ccsc3)c2)s1 | 43% (inactive) | 42% (inactive) | 0% (inactive) | 90% (active) | inactive | inactive | inactive | inactive |
| NC1CCN(CCc2ccc(NS(=O)(=O)c3ccc(-c4ccccc4)cc3)cc2)CC1 | 19% (inactive) | 17% (inactive) | 0% (inactive) | 100% (active) | inactive | inactive | inactive | inactive |
| Cc1cnc2ccc(NS(=O)(=O)c3sc4ccc(Cl)cc4c3C)cc2c1N1CCNCC1 | -1% (inactive) | -9% (inactive) | 4% (inactive) | 99% (active) | inactive | inactive | inactive | inactive |
| COc1ccc(CCN(C)CCOc2ccc(NC(=O)COc3ccc4sc5ccccc5c(=O)c4c3)cc2)cc1OC | 91% (active) | 99% (active) | -1% (inactive) | 100% (active) | inactive | inactive | inactive | inactive |
| Cc1nc2nc(N)nc(N)c2c(C)c1Cc1ccccc1I | -5% (inactive) | 63% (active) | 5% (inactive) | 96% (active) | inactive | inactive | inactive | inactive |
| CC(C)COc1ccc(Cl)cc1Cc1nc(-c2nc3ccc(CN4CCCCC4)cc3[nH]2)co1 | 70% (active) | 49% (inactive) | -4% (inactive) | 101% (active) | inactive | inactive | inactive | inactive |
| COc1ccc2nccc([C@@H](O)CN3CCC(NCCOc4c(C)cccc4F)CC3)c2c1 | 95% (active) | 4% (inactive) | -5% (inactive) | 100% (active) | inactive | inactive | inactive | inactive |

| SMILES | growth inhibition [1] | inhibition [2] | inhibition [3] | growth inhibition [4] | outcome [5] | outcome [6] | outcome [7] | outcome [8] |
| --- | --- | --- | --- | --- | --- | --- | --- | --- |
| O=C(CNC1=NCCN1)Nc1ccc(NC(=O)Nc2ccc(NC(=O)CNC3=NCCN3)cc2)cc1 | 75% (active) | -5% (inactive) | -2% (inactive) | 90% (active) | inactive | inactive | inactive | inactive |
| COc1cc(OC)nc(C(Sc2ccc(NC(=O)c3cccs3)cc2)c2ccccc2)n1 (configuration not stated) | 96% (active) | 7% (inactive) | -1% (inactive) | 97% (active) | inactive | inactive | inactive | inactive |
| COc1ccccc1C1CCN(CCCCNC(=O)c2ccc(/C=C/c3cc(Cl)cc(Cl)c3)cc2)CC1 | 30% (inactive) | 36% (inactive) | 9% (inactive) | 96% (active) | inactive | inactive | inactive | inactive |
| NC(N)=Nc1nc(-c2ccc(NCc3ccc(CNc4cccc(-c5csc(N=C(N)N)n5)c4)cc3)cc2)cs1 | 99% (active) | 11% (inactive) | 0% (inactive) | 102% (active) | inactive | inactive | inactive | inactive |
| CCOc1cc(C)ccc1N1CCN(CCCCNC(=O)c2ccc(NC(=O)c3ccc(Cl)cc3)cc2)CC1 | 46% (inactive) | 19% (inactive) | -5% (inactive) | 100% (active) | inactive | inactive | inactive | inactive |
| Cc1ccc(Cn2c(N3CCC(C(=O)NCc4cccs4)CC3)nc3ccccc32)cc1 | 71% (active) | -4% (inactive) | -1% (inactive) | 99% (active) | inactive | inactive | inactive | inactive |
| CN(C)Cc1c(O)ccc2[nH]c(-c3ccc(OC(F)(F)F)cc3)nc12 | 97% (active) | 24% (inactive) | -3% (inactive) | 101% (active) | inactive | inactive | inactive | inactive |
| CCCNC(=O)c1ccc(N2CCC(c3ccccc3C)CC2)nc1 | 80% (active) | 6% (inactive) | 2% (inactive) | 86% (active) | inactive | inactive | inactive | inactive |
| COc1ccccc1N1CCN(C(C(=O)NCc2cccc(F)c2)c2ccc(C)cc2)CC1 (configuration not stated) | 80% (active) | 4% (inactive) | 1% (inactive) | 94% (active) | inactive | inactive | inactive | inactive |
| CN(C)CCCNCc1ccc(-c2ccc(CNCCOc3ccccc3)cc2)cc1 | 53% (active) | 27% (inactive) | 0% (inactive) | 100% (active) | inactive | inactive | inactive | inactive |
| CCCN1CC[C@@H](CCCc2ccnc3ccc(O)cc23)[C@@H](CC)C1 | 14% (inactive) | 10% (inactive) | -2% (inactive) | 93% (active) | inactive | inactive | inactive | inactive |
| O=C(Nc1ccc2c(c1)CCN2C1CCN(Cc2cc(F)cc(F)c2F)C1)c1ccco1 (configuration not stated) | 95% (active) | -2% (inactive) | 1% (inactive) | 96% (active) | inactive | inactive | inactive | inactive |
| Cc1ccccc1C1CCN(C2CCC(NC(=O)/C=C/c3cccc(Cl)c3Cl)CC2)CC1 (configuration not stated) | 23% (inactive) | 74% (active) | 2% (inactive) | 94% (active) | inactive | inactive | inactive | inactive |
| O=C(Nc1cccnc1)c1cc(-c2cccnc2)nc2ccc(Cl)cc12 | 50% (active) | 45% (inactive) | -6% (inactive) | 97% (active) | inactive | inactive | inactive | inactive |
| CC1(C)CC(NCCCCCCCOc2ccc(OCc3ccccc3)cc2)CC(C)(C)N1 | 73% (active) | 99% (active) | 0% (inactive) | 100% (active) | inactive | inactive | inactive | inactive |
| CN1CCN(c2ccnc3ccc(NC(=O)Nc4ccc(-c5ccncc5)c(C(F)(F)F)c4)cc23)CC1 | 99% (active) | 12% (inactive) | 6% (inactive) | 99% (active) | inactive | inactive | inactive | inactive |
| CN1CCC(N(Cc2ccc(-c3ccc(C(F)(F)F)cc3)nc2)C(=O)Cn2c(CCc3cccc(F)c3F)cc(=O)c3ccccc32)CC1 | 85% (active) | 60% (active) | 3% (inactive) | 91% (active) | inactive | inactive | inactive | inactive |
| C[C@H](Nc1nc(C(Oc2ccccc2)c2ccccc2)nc2[nH]ncc12)c1ccccc1 (some centres not stated) | 56% (active) | 15% (inactive) | -5% (inactive) | 100% (active) | inactive | inactive | inactive | inactive |
| CCOc1cc(Br)c(C(C)NC(=O)c2cccc(OC)c2)cc1OCC (configuration not stated) | 37% (inactive) | -1% (inactive) | 3% (inactive) | 90% (active) | inactive | inactive | inactive | inactive |

Source: PubChem BioAssay
